Source: PubChem (National Center for Advancing Translational Sciences (NCATS))
TRPV1 PAM – enhances activation of the human vanilloid receptor TRPV1. Q8NER1. TRPV1-expressing cells, Fluo-8 calcium influx, capsaicin EC20 potentiation. potentiation, % at 8.33 µM. 0.02% of 320,000 active; in the data active = potentiation above about 80%; inconclusive = between about 30% and that limit
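TRPV1-expressing cells were cultured overnight at 35.5C and loaded with Fluo-8 calcium dye for 40 to 90 min at room temperature. After a 10 s baseline, compound was added and calcium influx was read kinetically for 3 min (ex 480/em 520 nm).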
KCNH2 3.1 block – inhibitors of human KCNH2 3.1 potassium channel isoform; activity change, % (tested at about 1.8 µM); U2OS KCNH2 3.1, thallium flux FluxOr; stronger effect = lower value; 0.95% of 340,000 active;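 active = maximum activity change below -70%; inconclusive = maximum activity change from -70% to -50%; inactive = maximum activity change above -50%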;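 also: thallium influx rate constant from kinetic fluorescence after stimulation buffer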
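Measured as rate of thallium-driven FluxOr signal in transduced U2OS cells carrying the 3.1 channel, read kinetically for 2 min upon stimulation; values are rate constants scaled to DMSO control wells.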
hERG WT inh – inhibitors of human wildtype KCNH2 potassium channel; Q12809; U2OS, BacMam KCNH2, thallium flux FluxOr; stronger effect = lower value; activity change, % at 1.84 µM; 0.37% of 340,000 active; AID 720551;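 active = maximum activity change below -70%; inconclusive = maximum activity change between -70% and -50%; inactive = maximum activity change above -50%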
Target sequence (Q12809 whole entry, looked up): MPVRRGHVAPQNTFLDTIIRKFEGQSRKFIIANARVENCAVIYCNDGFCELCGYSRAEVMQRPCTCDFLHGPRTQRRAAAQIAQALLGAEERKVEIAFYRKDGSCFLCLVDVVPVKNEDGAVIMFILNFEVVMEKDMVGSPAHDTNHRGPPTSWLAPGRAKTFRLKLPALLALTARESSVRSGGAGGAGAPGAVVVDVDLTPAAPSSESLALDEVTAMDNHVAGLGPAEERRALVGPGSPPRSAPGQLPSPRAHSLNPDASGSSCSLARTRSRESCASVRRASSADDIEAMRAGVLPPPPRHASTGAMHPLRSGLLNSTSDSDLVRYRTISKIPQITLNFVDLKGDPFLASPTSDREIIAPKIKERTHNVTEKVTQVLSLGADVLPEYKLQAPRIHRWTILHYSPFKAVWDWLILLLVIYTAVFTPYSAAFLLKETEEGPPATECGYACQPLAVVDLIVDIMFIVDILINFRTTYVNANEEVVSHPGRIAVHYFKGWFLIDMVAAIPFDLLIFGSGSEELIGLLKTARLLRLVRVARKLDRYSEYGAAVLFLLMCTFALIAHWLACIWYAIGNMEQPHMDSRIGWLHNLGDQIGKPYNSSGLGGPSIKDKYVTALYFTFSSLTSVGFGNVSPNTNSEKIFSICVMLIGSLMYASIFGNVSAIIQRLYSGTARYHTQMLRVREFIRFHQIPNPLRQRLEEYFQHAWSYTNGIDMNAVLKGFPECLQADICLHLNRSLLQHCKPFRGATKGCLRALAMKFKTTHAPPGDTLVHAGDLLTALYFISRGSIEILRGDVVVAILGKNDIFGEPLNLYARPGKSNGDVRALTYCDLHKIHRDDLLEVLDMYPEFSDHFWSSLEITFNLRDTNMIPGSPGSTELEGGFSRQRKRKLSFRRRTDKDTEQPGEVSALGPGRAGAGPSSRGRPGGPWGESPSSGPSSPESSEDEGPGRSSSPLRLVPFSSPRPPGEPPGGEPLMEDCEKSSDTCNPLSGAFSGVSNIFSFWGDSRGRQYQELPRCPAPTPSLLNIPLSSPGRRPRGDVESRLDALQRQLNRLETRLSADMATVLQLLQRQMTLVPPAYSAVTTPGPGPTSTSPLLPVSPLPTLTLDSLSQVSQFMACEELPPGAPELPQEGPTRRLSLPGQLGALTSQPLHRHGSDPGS
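U2OS cells transduced with wild-type KCNH2 virus are loaded with FluxOr dye for 45 min, and thallium flux is measured in kinetic reads before and after stimulation buffer. Rate constants are normalized to DMSO controls.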
MBNL1-CUG inh – blocks human MBNL1 binding to CUG repeat RNA; Q9NR56; TR-FRET MBNL1-His/biotin-(CUG)12 binding, 665/545 ratio; Potency, µM (titrated, usually from 57.5 µM), hits mostly inhibitors; 0.036% of 280,000 active; AID 2675; active = well fitted inhibition curve with a large enough effect in the signal ratio, with a control signal flat, not every such curve was filed as active; inconclusive = small, poorly fitted or top-dose-only effect, or effect the other way, or a change in a side signal; inactive = no such curve, though single readings can be large or run the other way; the % refers to the signal ratio
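Ratiometric TR-FRET (665 over 545 nm, excitation 340 nm) tracks disruption of MBNL1-His/biotin-(CUG)12 complex after 60 min at room temperature, with compounds at 92 nM to 58 uM final.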
TRPV1 agonist – human TRPV1 agonism | Q8NER1 | TRPV1-expressing cells, Fluo-8 calcium influx, agonist mode | activation, % at 8.33 µM | 0.19% of 320,000 active; in the data active = activation above about 80%; inconclusive = between about 30% and that limit
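Cells expressing TRPV1 were dye-loaded with Fluo-8 and read kinetically: 10 s baseline, 3 min after compound (agonist portion), then 2 min after EC20 capsaicin (allosteric enhancer portion). Calcium-bound dye fluorescence at 480/520 nm.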
Large screens that a line does not name were inactive. This is a sample that favours compounds with a hit; in the whole collection about 1.3% have one here.

COc1ccc(C(=O)C2CCCN(Cc3cccn3-c3ccc(Cl)cn3)C2)c(OC)c1 (configuration not stated)	KCNH2 3.1 block -73
CCOC(=O)[C@H]1[C@H]2COc3ccc(OC)cc3[C@@H]2N2C(=O)c3cc(C)ccc3NC(=O)[C@@]12C	TRPV1 agonist 99 (no result: MBNL1-CUG inh)
CCN(CC)c1ccc2cc(-c3nc4ccccc4[nH]3)c(=O)oc2c1	KCNH2 3.1 block -112, hERG WT inh -93, MBNL1-CUG inh inconclusive, TRPV1 agonist 152
COc1ccc(NC2c3ncccc3C(=O)N2Cc2cccs2)cc1 (configuration not stated)	TRPV1 agonist inconclusive
O=C(NN=C1CCCC1)c1ccn[nH]1	KCNH2 3.1 block -200.1, hERG WT inh -135.7 (no result: MBNL1-CUG inh)
CC1CCN(CCCCOc2ccc(C(C)(C)C)cc2)CC1	KCNH2 3.1 block -75
CCOC(=O)c1c(C)cc2c(CO)n[nH]c(=O)c2c1C	none (no result: TRPV1 PAM, MBNL1-CUG inh, TRPV1 agonist)
COC(=O)c1c(NC(=O)/C=C/C(=O)O)sc(Cc2ccccc2)c1C	none (no result: MBNL1-CUG inh)
O=C(c1ccc(-n2cccc2)cc1)N1CCN(Cc2ccccc2)CC1	KCNH2 3.1 block inconclusive, hERG WT inh -73
NC(=O)Nc1ccc(C(=O)OCC(=O)Nc2ccc(Cl)cn2)cc1	none (no result: MBNL1-CUG inh)
Cc1ccc(-n2cccn2)c(CN2CCCC(C(=O)c3ccc4c(c3)OCO4)C2)c1 (configuration not stated)	KCNH2 3.1 block -94.3, hERG WT inh inconclusive
O=[N+]([O-])c1ccc(CN2CCOCCOCCN(Cc3ccc([N+](=O)[O-])cc3)CCOCC2)cc1	KCNH2 3.1 block -115, hERG WT inh -90, MBNL1-CUG inh inconclusive
C/C=C/c1cnc2c(c1)C(=O)N([C@H](C)CO)C[C@H](C)[C@@H](CN(C)C(=O)CN1CCOCC1)O2	none (no result: TRPV1 PAM, MBNL1-CUG inh, TRPV1 agonist)
CCCNC(=O)c1ccc(N2CCC3(CC2)CC(c2cccc(Br)c2)=NO3)c([N+](=O)[O-])c1	KCNH2 3.1 block -79.7, hERG WT inh -129.5
Cc1ccc(OCCSc2nc3ccccc3n2CC(=O)O)cc1C	TRPV1 PAM 95
Cc1ccccc1C(=O)NNC(=O)C(C)N1C(=O)c2ccccc2C1=O (configuration not stated)	KCNH2 3.1 block -73.0
CCN(CC)S(=O)(=O)c1ccc2c(c1)nc(CCC(=O)OCC(=O)Nc1cc(Cl)cc(Cl)c1)n2C	KCNH2 3.1 block -83 (no result: MBNL1-CUG inh)
COc1ccc(N2CCN(CCCNC(=O)c3cc4sccc4n3C)CC2)cc1	KCNH2 3.1 block -94, hERG WT inh -109
Cn1c(CCN2CCCCC2)nc2cc(NS(=O)(=O)c3ccc(F)cc3)ccc21	KCNH2 3.1 block -89
N#CCC(=O)Nc1ccc(C(=O)OCC(=O)NC(=O)Nc2ccc3c(c2)OCCO3)cc1	none (no result: TRPV1 PAM, MBNL1-CUG inh, TRPV1 agonist)
CCOc1cccc2cc(C(=O)Nc3ccccc3-c3ccccc3)c(=O)oc12	none (no result: MBNL1-CUG inh)
CCOC(=O)c1c(C)[nH]c(C(=O)N/N=C\c2ccccc2O)c1C	none
COc1cc(SC)ccc1C(=O)Nc1ccc(C)cc1C	KCNH2 3.1 block -82
CCCn1c(SCC(=O)N2CCc3ccccc3C2)nc(O)cc1=O	none (no result: TRPV1 PAM, MBNL1-CUG inh, TRPV1 agonist)
Fc1ccc2c(c1)Sc1ccc(Cl)cc1CC2N1CCN(CCC2OCCO2)CC1 (configuration not stated)	KCNH2 3.1 block -95.3 (no result: TRPV1 PAM, MBNL1-CUG inh, TRPV1 agonist)
CC1CCN(CCCCOc2ccccc2-c2ccccc2)CC1	KCNH2 3.1 block -80, hERG WT inh -71 (no result: MBNL1-CUG inh)
CCCCn1nc(NC(=O)COC)c2cc3ccc(C)cc3nc21	TRPV1 agonist 89
CCc1ccc(-c2cc3c(=O)n(CC(=O)NCCCN4CCC(Cc5ccccc5)CC4)nc(C)n3n2)cc1	TRPV1 PAM inconclusive, KCNH2 3.1 block -91
OC(COc1ccccc1Cl)CN1CCN(CC(O)COc2ccccc2Cl)CC1 (configuration not stated)	KCNH2 3.1 block -82, hERG WT inh inconclusive
Cc1ccc(NC(=S)NCCc2c[nH]c3ccccc23)c(C)c1	KCNH2 3.1 block -91, TRPV1 agonist inconclusive
CSc1oc(-c2ccccc2)nc1S(=O)(=O)c1ccc(F)cc1	KCNH2 3.1 block -90
COC(=O)CC(c1ccc(OC)c(OC)c1)c1ccc(OC)c(OC)c1	hERG WT inh -212
CCOc1ccc(C2=NNC(c3cccnc3)=Nc3ccc(OC)cc32)cc1	none
CC(C)(C)c1ccc(OCCCCCCN2CCNCC2)cc1	none (no result: TRPV1 PAM, MBNL1-CUG inh, TRPV1 agonist)
CCCNC(=O)c1ccc(N2CCC3(CC2)CC(c2cccc(Br)c2)=NO3)c(NC(=O)c2ccccc2)c1	none (no result: MBNL1-CUG inh)
Cc1ccc(CNC(=O)CS(=O)(=O)CC(=O)O)cc1	none
CC(Sc1ccc(S(=O)(=O)N(C)C)cn1)C(=O)NC1CCCC1 (configuration not stated)	none (no result: MBNL1-CUG inh)
COC(=O)c1c(N)sc(Cc2ccccc2)c1C	KCNH2 3.1 block -103
CCN(CC)S(=O)(=O)c1ccc(N2CCOCC2)c(NS(=O)(=O)c2ccc(C)cc2)c1	none
O=C(Nc1ccc2c(c1)OCO2)C1CCN(C(=O)c2ccc([N+](=O)[O-])cc2)CC1	MBNL1-CUG inh inconclusive
CC(CCN1C(Nc2ccccc2)=NC[C@@H]1Cc1ccccc1)c1ccccc1 (some centres not stated)	KCNH2 3.1 block -82.1
O=C(CN1CCCCCC1)NCc1ccccc1	none
O=C(Nc1ccc(CN2CCCCC2)cc1)Nc1ccc(Br)cc1Cl	KCNH2 3.1 block -110, hERG WT inh inconclusive
COCCNC(=O)c1ccccc1NC(=O)CN(c1ccc2c(c1)OCO2)S(C)(=O)=O	none
Cc1ccc(-n2cc(CN3CCC(O)(c4ccccn4)CC3)c(-c3ccc(F)cc3)n2)cc1	KCNH2 3.1 block -73, hERG WT inh inconclusive
FC(F)(F)c1ccncc1-c1nnc(C2CCCCC2)o1	none (no result: MBNL1-CUG inh)
CCOc1ccc(CCN2C(=S)N([C@@H](Cc3ccc(O)cc3)CN3CCCC3CN3C(=S)NC[C@@H]3Cc3ccc(O)cc3)C[C@@H]2CC(C)C)cc1 (some centres not stated)	hERG WT inh -80 (no result: TRPV1 PAM, MBNL1-CUG inh, TRPV1 agonist)
CCCNC(=O)C1(CC2CC(c3ccccc3)=NO2)CCN(C(=O)CCCCCBr)CC1 (configuration not stated)	none (no result: TRPV1 PAM, MBNL1-CUG inh, TRPV1 agonist)
Cc1c(NC(=O)c2cccc(-c3cc4ccccc4oc3=O)c2)cccc1-c1nc2ncccc2o1	KCNH2 3.1 block -96.1
O=C(N/N=C/c1ccccn1)c1cc(C2CC2)[nH]n1	KCNH2 3.1 block -92
FC(F)(F)c1ccc(-c2noc(CN3CCCN(C4CCCCC4)CC3)n2)cc1	KCNH2 3.1 block -94
COC(=O)c1nc(NC(=O)c2cc(OC)c(OC)c(OC)c2)n[nH]1	none
CCCCCCN1CCN(C2CN(Cc3ccc([N+](=O)[O-])cc3)S(=O)(=O)C2)CC1 (configuration not stated)	KCNH2 3.1 block -112, hERG WT inh -96 (no result: TRPV1 PAM, MBNL1-CUG inh, TRPV1 agonist)
O=C(COC(=O)c1ccccc1Cc1ccccc1)NC1CCS(=O)(=O)C1 (configuration not stated)	none
CCOc1ccc(NC(=O)OCCN2CCN(CCc3ccccc3)C(C)C2)cc1 (configuration not stated)	KCNH2 3.1 block -96 (no result: TRPV1 PAM, MBNL1-CUG inh, TRPV1 agonist)
CCCOc1ccc(/C=C/C(=O)N2CCOCC2)cc1	TRPV1 agonist 89
